# The supplement of paper PMC9262897, “Low-cost anti-mycobacterial drug discovery using engineered E. coli” (Nature Communications, 2022)
# Where a name gives a salt, the structure may show the parent alone. ± gives the standard deviation of the averaged measurements.
# Key:
# Experiment in all cases: growth (OD600 after 10 h); higher = more growth (less inhibition)
# [1] = test system: E. coli TESEC Alr+ wild-type control; details: compound 0.1 mM; raw OD600 reference: median of DMSO wells 0.241, cell-free background 0.041
# Protocol: (§1)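 TESEC Mtb Alr E. coli, or the Alr+ wild-type control, in 384-well plates with Prestwick library compounds at 0.1 mM and 1% DMSO, across arabinose induction levels of 1E3 to 1E7 nM. Growth is read as OD600 after 10 h at 37 °C in triplicate biological replicates.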
# E. coli TESEC Mtb Alr [2] = details: compound 0.1 mM
# Protocol: as §1
# E. coli TESEC Mtb Asd = details: compound 0.1 mM
# Protocol: (§2)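 TESEC E. coli strains in which the native enzyme is deleted and replaced by arabinose-inducible Mtb Asd, DapB, CysH or TrpD, each grown in its selective medium. Strains were screened against the Prestwick library at 0.1 mM and 1% DMSO in 384-well format at low and high arabinose induction. Growth is read as OD600 after 10 h in triplicate.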
# E. coli TESEC Mtb DapB = details: compound 0.1 mM
# Protocol: as §2
# [3] = test system: E. coli TESEC Alr+ wild-type control; details: compound 0.1 mM; raw OD600 reference: median of DMSO wells 0.49, cell-free background 0.052
# Protocol: (§3)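 TESEC Mtb Alr E. coli (ΔaraC ΔtolC ΔentC Δalr ΔdadX, arabinose-inducible Mtb Alr) or the Alr+ wild-type control strain, grown in defined M9-fructose medium without D-alanine in 96-well plates with Prestwick library compounds at 0.1 mM and 1% DMSO. Low Alr induction is 0.1 µM arabinose and high induction is 10 mM arabinose.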
# E. coli TESEC Mtb Alr [4] = details: compound 0.1 mM; remark: listed apart in the source
# Protocol: as §3
# [5] = arabinose 1000 nM, raw OD600 reference: median of DMSO wells 0.294, cell-free background 0.041
# [6] = arabinose 10000 nM, raw OD600 reference: median of DMSO wells 0.264, cell-free background 0.041
# [7] = arabinose 100000 nM, raw OD600 reference: median of DMSO wells 0.201, cell-free background 0.041
# [8] = arabinose 1000000 nM, raw OD600 reference: median of DMSO wells 0.193, cell-free background 0.041
# [9] = arabinose 10000000 nM, raw OD600 reference: median of DMSO wells 0.146, cell-free background 0.041
# [10] = arabinose induction (level): High, raw OD600 reference: median of DMSO wells 0.331, cell-free background 0.041
# [11] = arabinose induction (level): Low, raw OD600 reference: median of DMSO wells 0.417, cell-free background 0.041
# [12] = arabinose induction (level): High, raw OD600 reference: median of DMSO wells […], cell-free background 0.041
# [13] = arabinose induction (level): Low, raw OD600 reference: median of DMSO wells 0.227, cell-free background 0.041
# [14] = arabinose 100 nM, raw OD600 reference: median of DMSO wells 0.413, cell-free background 0.052
# [15] = arabinose 10000000 nM, raw OD600 reference: median of DMSO wells […], cell-free background 0.052
Compound,growth [1],growth (E. coli TESEC Mtb Alr [2]; [5]),growth (E. coli TESEC Mtb Alr [2]; [6]),growth (E. coli TESEC Mtb Alr [2]; [7]),growth (E. coli TESEC Mtb Alr [2]; [8]),growth (E. coli TESEC Mtb Alr [2]; [9]),growth (E. coli TESEC Mtb Asd; [10]),growth (E. coli TESEC Mtb Asd; [11]),growth (E. coli TESEC Mtb DapB; [12]),growth (E. coli TESEC Mtb DapB; [13]),growth [3],growth (E. coli TESEC Mtb Alr [4]; [14]),growth (E. coli TESEC Mtb Alr [4]; [15])
CC(NC(C)(C)C)C(=O)c1cccc(Cl)c1 (centres undefined) [Bupropion hydrochloride],0.226 ± 0.0027,0.283 ± 0.018,0.257 ± 0.0069,0.229 ± 0.023,0.171 ± 0.0039,0.136 ± 0.0076,0.356 ± 0.055,0.41 ± 0.03,0.202 ± 0.0039,0.261 ± 0.086,0.46 ± 0.026,0.404 ± 0.012,0.365 ± 0.0095
COc1cc2c(c(OC)c1OC)-c1ccc(OC)c(=O)cc1[C@@H](NC(C)=O)CC2 [Colchicine],0.226 ± 0.0076,0.262 ± 0.034,0.267 ± 0.0042,0.204 ± 0.025,0.185 ± 0.0039,0.144 ± 0.0049,0.276 ± 0.063,0.355 ± 0.1,0.204 ± 0.018,0.228 ± 0.035,0.6712 ± 0.00062,0.423 ± 0.038,0.322 ± 0.0069
CC[C@@H](C(N)=O)N1CCCC1=O [Levetiracetam],0.247 ± 0.0084,0.304 ± 0.018,0.264 ± 0.0095,0.205 ± 0.0055,0.183 ± 0.0062,0.168 ± 0.0049,0.256 ± 0.074,0.313 ± 0.057,0.188 ± 0.0023,0.229 ± 0.023,–,0.409 ± 0.0085,0.364 ± 0.028
CC(=O)O[C@H]1CC[C@@]2(C)C(=CC[C@@H]3[C@@H]2CC[C@]2(C)C(=O)CC[C@@H]32)C1 [Dehydroisoandosterone 3-acetate],0.198 ± 0.065,0.239 ± 0.019,0.253 ± 0.01,0.144 ± 0.0063,0.106 ± 0.015,0.134 ± 0.0039,0.315 ± 0.044,0.391 ± 0.0042,0.181 ± 0.005,0.225 ± 0.017,0.253 ± 0.0042,0.376 ± 0.012,0.0699 ± 0.0044
CCN(C)C(=O)Oc1cccc([C@H](C)N(C)C)c1 [Rivastigmine],0.243 ± 0.0069,0.293 ± 0.004,0.302 ± 0.0098,0.213 ± 0.02,0.19 ± 0.021,0.156 ± 0.0029,0.325 ± 0.068,0.343 ± 0.067,0.188 ± 0.01,0.281 ± 0.04,–,0.418 ± 0.0056,0.342 ± 0.016
CCN(C(C)=O)c1cccc(-c2ccnc3c(C#N)cnn23)c1 [Zaleplon],0.205 ± 0.0057,0.259 ± 0.0063,0.238 ± 0.004,0.205 ± 0.028,0.154 ± 0.0051,0.132 ± 0.0056,0.243 ± 0.034,0.307 ± 0.086,0.179 ± 0.013,0.201 ± 0.0029,–,0.411 ± 0.012,0.298 ± 0.011
C[C@]12CC[C@H](O)C[C@H]1CC[C@@H]1[C@@H]2C[C@@H](O)[C@]2(C)[C@@H](C3=CC(=O)OC3)CC[C@]12O [Digoxigenin],0.228 ± 0.005,0.299 ± 0.018,0.257 ± 0.0041,0.201 ± 0.016,0.17 ± 0.0032,0.14 ± 0.0016,0.262 ± 0.025,0.458 ± 0.024,0.1864 ± 0.00095,0.244 ± 0.0061,0.491 ± 0.031,0.408 ± 0.02,0.331 ± 0.011
C#C[C@]1(O)CC[C@H]2[C@@H]3CCC4=CC(=O)CC[C@]4(C)[C@H]3CC[C@@]21C [Ethisterone],0.237 ± 0.0043,0.28 ± 0.01,0.2589 ± 0.0022,0.21 ± 0.015,0.172 ± 0.0021,0.1381 ± 0.001,0.344 ± 0.057,0.41 ± 0.063,0.179 ± 0.0098,0.219 ± 0.02,0.48 ± 0.055,0.408 ± 0.0092,0.39 ± 0.055
"NCC(O)c1ccc(O)cc1 (racemic) [(+,-)-Octopamine hydrochloride]",0.258 ± 0.0024,0.325 ± 0.02,0.268 ± 0.011,0.194 ± 0.012,0.179 ± 0.0096,0.162 ± 0.0021,0.483 ± 0.015,0.45 ± 0.018,0.203 ± 0.0088,0.271 ± 0.022,–,0.408 ± 0.015,0.337 ± 0.014
C[C@]12CC[C@@H](O)C[C@H]1CC[C@@H]1[C@@H]2CC[C@]2(C)C(=O)CC[C@@H]12 [3-alpha-Hydroxy-5-beta-androstan-17-one],0.129 ± 0.0054,0.135 ± 0.0032,0.114 ± 0.0066,0.131 ± 0.015,0.0604 ± 0.00044,0.0824 ± 0.00098,0.118 ± 0.0061,0.171 ± 0.018,0.122 ± 0.0084,0.135 ± 0.013,–,0.354 ± 0.027,0.0844 ± 0.0097
"NCC(CC(=O)O)c1ccc(Cl)cc1 (racemic) [Baclofen (R,S)]",0.248 ± 0.011,0.299 ± 0.0066,0.2703 ± 0.0017,0.22 ± 0.029,0.189 ± 0.0083,0.15 ± 0.007,0.392 ± 0.032,0.422 ± 0.029,0.219 ± 0.017,0.246 ± 0.04,–,0.408 ± 0.0092,0.361 ± 0.026
CN(C)C(=O)Oc1cc(OC(=O)N(C)C)cc(C(O)CNC(C)(C)C)c1 (centres undefined) [Bambuterol hydrochloride],0.22 ± 0.0079,0.266 ± 0.04,0.273 ± 0.0062,0.232 ± 0.02,0.193 ± 0.006,0.141 ± 0.0068,0.328 ± 0.026,0.39 ± 0.047,0.193 ± 0.02,0.211 ± 0.025,0.618 ± 0.051,0.405 ± 0.011,0.342 ± 0.015
"CNCC(O)c1ccc(O)cc1 (racemic) [(+,-)-Synephrine]",0.239 ± 0.0073,0.2963 ± 0.00035,0.267 ± 0.01,0.175 ± 0.012,0.198 ± 0.012,0.141 ± 0.0004,0.222 ± 0.018,0.322 ± 0.076,0.227 ± 0.021,0.232 ± 0.042,0.58 ± 0.057,0.4195 ± 0.0029,0.325 ± 0.027
N[C@@H]1C[C@H]1c1ccccc1 [Tranylcypromine hydrochloride],0.241 ± 0.013,0.285 ± 0.018,0.28 ± 0.0083,0.203 ± 0.02,0.19 ± 0.0048,0.141 ± 0.0022,0.354 ± 0.034,0.388 ± 0.012,0.183 ± 0.0098,0.23 ± 0.012,–,0.411 ± 0.011,0.371 ± 0.024
C#CCN(C)[C@H](C)Cc1ccccc1 [Selegiline hydrochloride],0.251 ± 0.0044,0.305 ± 0.015,0.283 ± 0.0084,0.233 ± 0.026,0.185 ± 0.0036,0.17 ± 0.004,0.291 ± 0.064,0.391 ± 0.016,0.222 ± 0.018,0.219 ± 0.0087,–,0.405 ± 0.017,0.342 ± 0.017
CCC1(CC)C(=O)C=CNC1=O [Pyrithyldione],0.223 ± 0.0058,0.295 ± 0.026,0.289 ± 0.0059,0.207 ± 0.017,0.2322 ± 0.0018,0.152 ± 0.0058,0.398 ± 0.047,0.438 ± 0.018,0.205 ± 0.014,0.23 ± 0.01,–,0.389 ± 0.009,0.398 ± 0.025
